Screening results from PubChem BioAssay.
SNCA expr inhib: Primary qHTS assay for inhibitors of alpha-synuclein gene (SNCA) expression. HEK-293 SNCA-luciferase knock-in, luminescence, 24 h. Potency, µM (top dose mostly 57.2 µM), hits mostly inhibitors. 140,000 compounds, 0.17% hits. AID 1671194, 2021; note: nearly all actives have a fitted effect of over 45% in size
KDM5B inhibitor: Primary screen for KDM5B Histone Demethylases FDH-coupled qHTS | KDM5B demethylase, FDH-coupled NADH fluorescence (FDH is formaldehyde dehydrogenase) | 220,000 compounds, 2.6% hits | Lysine-specific demethylase 5B (Homo sapiens), Q9UGL1 | Potency, µM (doses to about 57.7 µM), actives largely listed as inhibitors | AID 1347165, 2019; note: nearly all actives have a fitted effect of over 70% in size
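Measured: NADH fluorescence change, 30 min, RT. System: KDM5BΔAP 200 nM final, H3K4me3 peptide, α-KG, Fe(II), ascorbate, NAD⁺ plus FDH, pH 7.5 HEPES. Compounds: titrated, 10 min pre-incubation with enzyme.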
IP6K1 inh: Primary qHTS assay for small molecule inhibitors of Inositol hexaphosphate kinase 1 (IP6K1); 140,000 compounds, 0.81% hits; IP6K1 kinase, ADP-Glo luminescence, 2 h; stronger effect = lower value; activity change, % (series mostly up to about 58 µM); Inositol hexakisphosphate kinase 1 (Homo sapiens), Q92551; in the data active = activity change below about -25%
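ADP-Glo luminescence measures ADP made by human IP6K1 during a 2 h RT reaction with ATP/IP6 (mix at 1.3 mM/130 uM); top library doses 57.5 and 19.1 uM final.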
SNCA viab count: GF-AFC viability counterscreen for inhibitors of alpha-synuclein gene (SNCA) expression; HEK-293-SNCA-luc viability, GF-AFC fluorescence, 24 h; Potency, µM (titrated, usually from 57.1 µM), usual class: cytotoxic; 150,000 compounds, 0.12% hits; AID 1671193, 2021; note: nearly all actives have a fitted effect of over 30% in size
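HEK-293-SNCA-luc cells (1500/well) plated 24 h, then exposed 24 h to a dilution series; GF-AFC added 30 min at 37C, fluorescence 405/540 nm; normalised to medium-only and DMSO wells, Hill fit.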
Of the large screens only hits and unclear results are named; the others gave an inactive call; ! = a repeat was not active. Compounds with a hit are over-represented: about 2.8% of the library has one in this group of screens. Unless noted, calls come from the whole dose curve; as a rule, active = well fitted curve in the direction sought with a large enough effect; inconclusive = small, poorly fitted or top-dose-only effect, or another doubt; inactive = no such curve, though single readings can be large; an effect the other way counts as inactive or inconclusive.

COCCOc1cc(-c2noc([C@@H]3CCCN3Cc3ccncc3)n2)ccn1	KDM5B inhibitor 35µM
c1ccc(CNc2cc3c(cn2)CN(Cc2cccnc2)CCN3)cc1	KDM5B inhibitor inconclusive
CCSc1ncc(CN2CCN(c3ccc4nccn4n3)CC2)cn1	KDM5B inhibitor 28.2µM
Cc1ccc(-c2nnc([C@H]3CCN(c4ncccn4)C3)o2)cc1	KDM5B inhibitor 40µM
O=C(NC1CC1)c1nc(-c2ccc(F)cc2)c2ccccn12	KDM5B inhibitor 32µM
COCCNC(=O)C1CCCN(Cc2cccc(-c3ccc(F)cc3F)c2)C1 (centres undefined)	none (no result: KDM5B inhibitor)
CCc1noc(-c2cccn3c(CNC(=O)c4cc(Cl)ccc4F)nnc23)n1	KDM5B inhibitor 28.2µM
O=C(NCc1ccc(F)cc1)c1cc(C2CC2)nc2onc(C3CCCNC3)c12 (centres undefined)	none
CCOC(=O)c1[nH]c(C)c(CNCCc2ccc(OC)c(OC)c2)c1C	none (no result: SNCA expr inhib, IP6K1 inh, SNCA viab count)
COc1ccc(-c2ccc(C(=O)NCCc3ccc(F)cc3)c(Cl)c2)nn1	none (no result: SNCA expr inhib, KDM5B inhibitor, SNCA viab count)
CNc1nnc(SCc2cccc(C#N)c2)s1	none (no result: SNCA expr inhib, IP6K1 inh, SNCA viab count)
O=c1n(-c2cccc(Cl)c2)nc2n1CCN(Cc1ccccc1)C2	KDM5B inhibitor 89µM
COc1ccc2c(c1)CCN=C2C[C@H]1CN(C(=O)c2c(C)noc2C)CC[C@H]1CC(=O)O	KDM5B inhibitor 22µM
COc1ccccc1-c1cc(NCC2CCOCC2)c2onc(C)c2n1	none
Cn1nccc1C(=O)N[C@@H]1CN(c2ncccn2)C[C@H]1CO	KDM5B inhibitor inconclusive
COc1ccccc1Nc1c2c(nc3ccc(NC(=O)c4cccc(OC)c4OC)cc13)CCCC2	SNCA expr inhib inconclusive, SNCA viab count 16µM
Cc1ccc(C)c(OCCSc2nc3ccccc3n2CC(=O)N2CCOCC2)c1	SNCA expr inhib inconclusive, SNCA viab count inconclusive
COCCNC(=O)C[C@@H]1c2nc(-c3ccccc3)sc2C[C@@H]2[C@](C)(CO)[C@H](O)CC[C@]21C	KDM5B inhibitor 28µM
COCCNC(=O)c1ccc2c(c1)N(C)C(CC(=O)Nc1ccc[nH]c1=O)CO2 (centres undefined)	KDM5B inhibitor 28.2µM
Cc1[nH]c(=O)c(C#N)cc1C(=O)N1CCCC2(CCC(=O)N(C3CC3)C2)C1 (centres undefined)	KDM5B inhibitor 28µM
COc1ccc(NC(=O)CCc2cc3cc(C)ccc3[nH]c2=O)c(OC)c1	none
Cc1cc(C)c(C)c(S(=O)(=O)NC2CCN(c3ccc(=O)n(CC4CC4)n3)CC2)c1C	SNCA expr inhib inconclusive, KDM5B inhibitor 35µM
CCn1ccnc1C1CCN(C(=O)Cn2cccnc2=O)CC1	KDM5B inhibitor inconclusive
NC(=O)c1ccc(NC(=O)c2cn(Cc3ccccc3)nc2-c2ccc(Cl)cc2)cc1	none (no result: SNCA expr inhib, IP6K1 inh, SNCA viab count)
COc1ccc(CNC(=O)C2CCCCN2Cc2ccc(-c3ccsc3)cc2)cc1OC (centres undefined)	none (no result: KDM5B inhibitor)
O=C(Nc1ccc2ncnc(N3CCCC3)c2c1)c1cccc(Br)c1	KDM5B inhibitor 31.6µM
O=C(CCC1CCN(C(=O)c2ccccc2)CC1)NCCCN1CCCc2ccccc21	KDM5B inhibitor 10µM
Cc1cn2nc(C(=O)Nc3ccc4c(c3)OCCO4)cc2c(N(C)Cc2ccccc2)n1	KDM5B inhibitor 28µM
CN(Cc1cccc(F)c1)C(=O)Cn1c(=O)c2c(ncn2C)n(C)c1=O	none (no result: SNCA expr inhib, IP6K1 inh, SNCA viab count)
COc1ccc2[nH]c(=O)c(CCC(=O)O)cc2c1	KDM5B inhibitor 28.2µM
O=C(N[C@H]1C[C@H]2C(=O)NC[C@@H](CCC(=O)N3CCN(c4ccccn4)CC3)N2C1)c1ccccc1	KDM5B inhibitor 25µM
O=c1c(-c2ccc(O)cc2)coc2cc(O)cc(O)c12	SNCA expr inhib 2.82µM! (no result: KDM5B inhibitor)
O=C(NCCc1ccc(Cl)cc1)c1nc(-c2ccc(F)cc2)c2ccccn12	KDM5B inhibitor 25µM
Cc1nc2ncccn2c1C(=O)N1CCC(c2nccn2CC(N)=O)CC1	KDM5B inhibitor 28.2µM
CCCCN1CCN(C(=O)c2cc(-c3ccncc3)nc3ccccc23)CC1	none (no result: SNCA expr inhib, IP6K1 inh, SNCA viab count)
Oc1cccc(-c2cc(-c3cccnc3)c3cncn3c2)c1	SNCA expr inhib inconclusive, KDM5B inhibitor inconclusive
CC(C)c1noc(-c2ccn3c(CNC(=O)c4ccc(F)cc4Cl)nnc3c2)n1	KDM5B inhibitor 28µM
O=C(NC1CCN(c2ccc(=O)n(CC3CC3)n2)CC1)c1cnccn1	SNCA expr inhib inconclusive, KDM5B inhibitor inconclusive
c1cnn(-c2ccc(-c3nc(C4CCOC4)no3)cc2)c1 (centres undefined)	KDM5B inhibitor 31.6µM, SNCA viab count inconclusive
O=C(/C=C/c1cccc(Br)c1)c1ccc(N2CCOCC2)cc1	none (no result: SNCA expr inhib, IP6K1 inh, SNCA viab count)
COc1ccc(-c2cccc(C(=O)NCc3ccccc3)c2)nn1	none (no result: SNCA expr inhib, KDM5B inhibitor, SNCA viab count)
Cc1[nH]c(=O)c(C#N)cc1C(=O)N1CCC2(CC1)C(=O)Nc1ccccc12	KDM5B inhibitor 22µM
Cc1c(-c2ccccc2)[nH]c2c(CNC(=O)C3=NN(C)C(=O)CC3)cc(Cl)cc12	none
Cc1cc2cc(-c3c(C)noc3C)nc(N3CCN(c4ccccn4)CC3)c2o1	KDM5B inhibitor 31.6µM
COc1ccc(C(=O)NC2CCN(c3cc(-c4cccs4)[nH]n3)C2)c(C)c1 (centres undefined)	KDM5B inhibitor 14µM, SNCA viab count inconclusive
CC(NC(=O)c1ccc(-c2ccc(N3CCCCCC3)nc2)cc1)c1cccnc1 (centres undefined)	SNCA expr inhib inconclusive, SNCA viab count inconclusive
CN(C)c1ccc(-c2nc(C3CCOC3)no2)cc1 (centres undefined)	none
COc1ccccc1OC(=O)COc1ccc(C)cc1Br	none (no result: SNCA expr inhib, IP6K1 inh, SNCA viab count)
Cc1nnn2c(C(=O)Nc3ccc(F)cc3)cccc12	KDM5B inhibitor inconclusive
COCCNC(=O)c1nc(-c2ccc(Cl)cc2)c2ccccn12	KDM5B inhibitor 35.5µM
COCCNC(=O)c1ccc2c(c1)N(C)C(CC(=O)NC1CCOCC1)CO2 (centres undefined)	KDM5B inhibitor 31.6µM
COc1ccc(C(=O)N2CCC3(CC2)OC(=O)N(Cc2ccccc2F)C3(C)c2ccccc2)cc1 (centres undefined)	none
COc1ccccc1Nc1ccnc(N2CCCC2C(=O)NCCCc2ccccc2)n1 (centres undefined)	none (no result: KDM5B inhibitor)
CN(C)C[C@@H]1CN(c2ncccn2)C[C@H]1NC(=O)c1ccccc1Cl	KDM5B inhibitor 22µM
COC(=O)[C@@H]1Cc2c([nH]c3ccccc23)[C@H]2C[C@@H](NCc3cccnc3)C[C@@H](c3ccc(F)c(F)c3)N21	KDM5B inhibitor 25.1µM
N#CCc1c(C#N)c(N)nc(NCCc2c[nH]c3ccccc23)c1C#N	none (no result: SNCA expr inhib, IP6K1 inh, SNCA viab count)
Cc1nn2c(c1-c1ccccc1OCc1ccccc1)N(Cc1cccnc1)CCC2	none
CCn1ncc(NC(=O)Cn2ncc3cc(-c4ccc(F)cc4F)ccc32)n1	KDM5B inhibitor inconclusive
C=CCNC(=O)N1CC[C@@H](CC(=O)O)[C@@H](CC2=NCCc3cc(OC)ccc32)C1	KDM5B inhibitor 35.5µM
Cc1ncc(-c2ccc(S(=O)(=O)Nc3ccc(C)c(F)c3)cc2)o1	none (no result: SNCA expr inhib, IP6K1 inh, SNCA viab count)
COc1ccccc1NC(=O)C(C)OC(=O)c1nn(C)c(=O)c2ccccc12 (centres undefined)	none (no result: SNCA expr inhib, IP6K1 inh, SNCA viab count)
O=C(CCCc1c[nH]c2ccccc12)N1CCc2c(nc3cc(-c4ccccc4)[nH]n3c2=O)C1	KDM5B inhibitor inconclusive
